Reference: the supplement of paper PMC6555819

Each sequence was assayed on THRa:RXRa (NR concentration 90 nM, RXRa partner concentration 90 nM) (assay: PBM binding z-score (relative to random genomic background probes); higher = stronger binding; sequences stand for … in GC…GCGATTGACAGCGTAGAATGAAGG).
How it was run: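 Probes were double-stranded and carried 34-nt variable regions with direct-repeat seeds, single-nucleotide variants, half-site ablations and random human genomic background sequences, printed on custom Agilent 4×180K protein-binding microarrays. Arrays were incubated 1 h with ligand-free nuclear receptor dimers in PBS pH 7.4, 2% milk, 0.02% Triton X-100, 1 mM DTT, 0.2 mg/mL BSA and 0.4 mg/ml salmon testes DNA. Antibodies against each partner (one per run) detected binding, and scanned fluorescence was regression-normalized. Binding z-scores use the random background probes as reference.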

Sequence	PBM binding z-score
ATATGTAGGTTAGATCCGGGTCATTCAGGCTATG	3.63
AGTCAAAGTTCACTAGGTAACGTCAGATTCAGCT	1.96
CATACAGGGTCAGCTAGGCCATAGTAGGGACGGC	3.22
ATCTCTAGGTAAAACTCAGTTCAGTGAAGAACGC	1.18
ATCTCTAGGGAAAGTTCAGTGAAAGATCGATAGA	0.605
GATACAGAGTCAAGGCCAGAGTACGCGTATTGAT	0.0889
GGAACGAGGGCATAGTTGATAGCATCTGTCGACG	0.72
TAGCCTAGGTCATTCAGGGGCCCGTATAGAAAGC	3.61
CCTCGGAGGACAGAAGGTCAGAGCGGTCCGCTTT	2.35
CCTAGTTGGTCAGGACGTCACACACCGGATATGA	0.673
CCTCGGAGGACAGAAGGTCAGAGATGTCCGCTTT	2.05
CGTCCAAGGTCTGAGAGGTCAGTGAATGCCGAGT	2.52
ATCTCTAGGTACAAGTTCAGTGAATCCCGAGGAT	0.819
GCAGAAAGGTGAAACGCAGGTAACTCAGGGTGGC	2.25
GCTAGCAAGCCATTTGGGTCACTCAATGACGGGC	1.51
CGAACTAGGTCATTGACAGGACAGGGAATAGTAA	2.99
ACAGGCAGGTGAGTGAAGGTAACTCAGCTGGACG	1.31
CAAACTAGGTTAAGAGGTCAAAGTCCGCTTCCCG	3.89
TCGAGTAGGTTACCAATGGGGCATCCAGCTTTCT	-0.146
TACCCTAGGTCATGCGGGCCAGTATAGTGTCGGC	3.18

Sequence	PBM binding z-score
CTCGAACGGTCGTGCTCAGGTGAGTATACCAAAC	1.4
TATACAGAGTCAAAGGCCAGAGTACGAATGTCGA	-0.0396
TCTTGTAGATCAGCAGGGTAAGAAAGCTGGCCAA	-0.165
ACTATTGGTTGACTTAGGGCAACCGATACGACGC	1.66
CGTCCAAGGTCAGAGAGGTCAGTGATTGCCGAGT	4.13
CCTACTGGGCCAAAAAGGTCACTGATGCCGATAA	3.07
CCTCGGAGGACAACACGAGGTCAGAGCTGCCAGA	3.57
CGAACGAGGGCTTGAGTTGATAGCAAATGCCGAT	-0.359
AGTCAAGGTTCAGGACGAGGTAACGTAAAGCACG	3.55
CGAACTAGGTCAGAACAGGACAGGGAAGGATGAT	3.92
CCTACTGGGCCACGAAAGGACATTGATTCAGTGA	1.94
AGAACGCGGGCAATGAGTTGATAGCACGGGTGGC	-0.395
CCTCGGAGGATAACAGGAGGTCAGAGCTGCCAGA	2.4
ATATGTAGGTTACACCCGGGTCATTCAGGCTATG	3.77
AGAATGAGGGTATACGTAGATCAGGGAAGAAAGT	0.252
CCTACTTGGCCAAAGGTCATTGATTCCAATGCTC	3.3
ACTCGGAGGACACAGGTCAGAGCTACGCCAGTGA	2.57
AGAATGAGGTTATTCGTAGATCAGGGAAGAAAGT	2.32
TAGCCTAGGTCAGATCGGGACAGTATACGCTATA	4.67
CGAACTAGGTCAGAACAGGGCAGTGAAGGATGAT	2.69
